PubChem BioAssay (NCI)
Compounds without any hit were thinned out: in the full panel of roughly 83,000, 20% have a hit.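 Cells were grown in 96-well plates and exposed to the test compound at a single concentration for 48 hours; results are reported as percent growth, with values below 10 considered active.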 Values without a mark were called inactive. Calls of active or inactive are those of the source.

Experiments:
Assay in all cases: NCI-60 one-dose screen, 48 h (100 = growth as untreated, 0 = no growth, -100 = all killed)
Conditions in all cases: 10 µM unless noted
DU-145 prostate = tested on: DU-145 prostate
K-562 leukemia = tested on: K-562 leukemia
MALME-3M melanoma = tested on: MALME-3M melanoma
MDA-MB-231 breast = tested on: MDA-MB-231 breast
RXF 393 renal = tested on: RXF 393 renal
SF-268 CNS = tested on: SF-268 CNS
SF-295 CNS = tested on: SF-295 CNS
SF-539 CNS = tested on: SF-539 CNS
UACC-257 melanoma = tested on: UACC-257 melanoma
M14 melanoma = tested on: M14 melanoma
HCT-15 colon = tested on: HCT-15 colon
HT29 colon = tested on: HT29 colon
SNB-75 CNS = tested on: SNB-75 CNS
SNB-19 CNS = tested on: SNB-19 CNS
U251 CNS = tested on: U251 CNS
PC-3 prostate = tested on: PC-3 prostate
SK-MEL-5 melanoma = tested on: SK-MEL-5 melanoma
UACC-62 melanoma = tested on: UACC-62 melanoma
LOX IMVI melanoma = tested on: LOX IMVI melanoma
SK-MEL-28 melanoma = tested on: SK-MEL-28 melanoma

Compound	growth (DU-145 prostate)	growth (K-562 leukemia)	growth (MALME-3M melanoma)	growth (MDA-MB-231 breast)	growth (RXF 393 renal)	growth (SF-268 CNS)	growth (SF-295 CNS)	growth (SF-539 CNS)	growth (UACC-257 melanoma)	growth (M14 melanoma)	growth (HCT-15 colon)	growth (HT29 colon)	growth (SNB-75 CNS)	growth (SNB-19 CNS)	growth (U251 CNS)	growth (PC-3 prostate)	growth (SK-MEL-5 melanoma)	growth (UACC-62 melanoma)	growth (LOX IMVI melanoma)	growth (SK-MEL-28 melanoma)
Cc1ccc(NCCN2CCCCC2)c2c(=O)c3ccccc3sc12	36.7%	16.2%	22.1%	28.3%	-29.5% (active)	45.7%	39%	32.3%	-43% (active)	-30% (active)	13.9%	20.5%	38.7%	36%	21.1%	38.2%	-92.2% (active)	-2.99% (active)	-50.1% (active)	11%
c1cc2ccc1CNCCN1CCNCc3ccc(cc3)Oc3ccc(cc3)CNCCN(CCNCc3ccc(cc3)O2)CCNCc2ccc(cc2)Oc2ccc(cc2)CNCC1	-88.6% (active)	-23.7% (active)	-5.04% (active)	-87% (active)	-30.8% (active)	-88% (active)	6.02% (active)	-89.2% (active)	37.5%	94.8%	95.4%	-74.7% (active)	-73.1% (active)	-91.2% (active)	-99.7% (active)	-85.5% (active)	66.1%	-76% (active)	-94.1% (active)	14.7%
CC(C)=CC/C=C(/C)[C@H]1CC[C@]2(C)[C@@H]1CC[C@@H]1[C@@]3(C)CC/C(=N/O)C(C)(C)[C@@H]3CC[C@]12C	73.7% [100 µM]	33.9% [100 µM]	81% [100 µM]	50.5% [100 µM]	61.3% [100 µM]	72% [100 µM]	64.2% [100 µM]	64% [100 µM]	59.5% [100 µM]	61.1% [100 µM]	57.2% [100 µM]	23.2% [100 µM]	69.4% [100 µM]	67.3% [100 µM]	50.9% [100 µM]	29.4% [100 µM]	18.2% [100 µM]	43.1% [100 µM]	59.6% [100 µM]	73.3% [100 µM]
Nc1ccc(NC(=O)c2ccccc2)c2c1C(=O)c1ccccc1C2=O	98.5%	105%	89.5%	94.7%	106%	99.3%	105%	103%	88.8%	100%	99%	104%	76%	102%	105%	87.2%	94.2%	101%	109%	113%
O=C(N=c1n(-c2ccccc2)nc2n1CCN2C1=NCCN1)c1ccc(Cl)cc1	95.7%	71.9%	91.3%	69.5%	61.9%	83.8%	97.1%	77.8%	102%	107%	82.5%	67.5%	66.3%	91.9%	80.8%	72.7%	65.6%	64.1%	61.2%	81.3%
COc1ccc(NC(=O)Nc2ccc(-c3cccnc3)cc2N2CCC(CO)CC2)cc1	55.3%	24.8%	67.2%	34.2%	13.1%	52.5%	32%	15.1%	46.6%	63.3%	43.7%	9.77% (active)	51.3%	49.3%	33%	83.7%	-38.3% (active)	68.7%	71.9%	18.7%
O=C(O)CC1CCCCC1c1ccccc1 (stereo not given)	117%	109%	112%	116%	106%	109%	100%	91.9%	112%	97.2%	97.8%	101%	106%	106%	105%	90%	105%	102%	103%	119%
CCN(CC)c1ccc2cc(C(Nc3ccc(Br)c(C(F)(F)F)c3)c3nnnn3C(C)(C)C)c(=O)oc2c1 (stereo not given)	103%	88.2%	88%	86.9%	82.9%	85.3%	103%	101%	93.3%	103%	94.8%	85.9%	67.7%	86.1%	86.6%	79.7%	84.7%	88.8%	98%	104%
CCCCCCCCCCCCCCNC(=O)Nc1ccc(Cl)c(Cl)c1	40.1%	100%	22.2%	27.7%	24.4%	46%	18.6%	51.1%	41.4%	49.2%	16.9%	46.6%	53.7%	56.3%	19.8%	16.7%	51.3%	33.6%	7.74% (active)	60.9%
COc1ccc(C=C2c3ccccc3-c3ccccc32)cc1	84.6%	18.8%	63.5%	59.2%	54.5%	53.8%	31.7%	43.7%	52.3%	30%	25.8%	13.7%	43.3%	51.4%	34.8%	63.6%	60.3%	23.6%	41.3%	64.9%
CCOC(=O)C(C(C)=O)c1nc2sc3cc(Cl)c(Cl)cc3n2c(=O)c1C#N (stereo not given)	109%	92%	95.5%	87.2%	179%	103%	103%	86.2%	118%	104%	109%	107%	73%	93%	111%	83.9%	74.3%	85.8%	98.1%	125%
CCOC(=O)C(=Cc1ccccc1[N+](=O)[O-])C(=O)OCC	-51.5% (active)	0.762% (active)	67.3%	9.18% (active)	0.0546% (active)	13.3%	95.5%	-15.5% (active)	42%	25.2%	5.68% (active)	11.4%	-7.8% (active)	59.6%	23.4%	47%	20.4%	32.3%	-18.5% (active)	33.7%
CCN(CC)CCCCCCNc1cccc2cc(Br)cnc12	91.4%	-27.8% (active)	47.9%	67.9%	91%	74.9%	84.8%	94.4%	80.7%	50.1%	84.7%	16.9%	92.2%	107%	81.2%	54.2%	94.7%	113%	69.3%	108%
CCOC(=O)CCC[P+](c1ccccc1)(c1ccccc1)c1ccccc1	90%	57.9%	75.4%	80.9%	108%	83.2%	105%	89.5%	27.2%	87.9%	102%	70.2%	86.8%	96%	52.6%	69.5%	48.5%	65%	83%	83.8%
Brc1ccc(-c2nnc3c4[nH]ccc4ncn23)cc1	101%	79.9%	101%	44.4%	107%	92.4%	96.1%	102%	109%	102%	88.6%	94.9%	95.6%	95.5%	100%	90.6%	93.3%	72%	85.4%	114%
CCOC(=O)CC(c1ccccc1)C(C#N)c1ccccc1 (stereo not given)	104%	108%	90.9%	106%	87.5%	99.4%	110%	109%	94.2%	91.8%	103%	103%	82.1%	111%	97.6%	89.5%	98.7%	97.3%	103%	95.5%
CCCCN(CCCC)CC(O)c1ccc(OCc2ccccc2)c2ccccc12 (stereo not given)	89.6%	-4.85% (active)	58.6%	74.9%	106%	74.5%	48.6%	101%	90.2%	72.2%	69.7%	19.1%	80.4%	96.7%	98.2%	63.6%	101%	95.5%	60.8%	109%
CC(C)(C)c1cc(C(=O)Nc2ccccc2C(=O)NCCN)cc(C(C)(C)C)c1	15.8%	-11.2% (active)	47.7%	-69.4% (active)	-89.3% (active)	57.5%	-69.4% (active)	63.4%	63.2%	-73.9% (active)	-56.7% (active)	-41.3% (active)	66.5%	-46.1% (active)	-57.3% (active)	4.8% (active)	46%	-58.3% (active)	-98.5% (active)	-84% (active)
